# Experimental data taken from PubChem BioAssay AID624252 (National Center for Advancing Translational Sciences (NCATS), 2012).
# Some of the results follow. Results filed as inconclusive are left out. Active and inactive are the calls of the source. The call rests on the fitted dose curve; in most records, active means well fitted cell-killing curve with a large enough effect; inconclusive means small, poorly fitted or top-dose-only effect; inactive means flat fitted curve, though single readings scatter.
# Test: qHTS screen for small molecules that inhibit ELG1-dependent DNA repair: Hit Confirmation with Unstimulated Viability Assay;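 further: compound exposure lasted 16 hours before reading; nearly all actives have a fitted effect of over 55% in size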
# Details: cell viability counter-screen, luminescence
# Description: Cancer cells divide rapidly compared to normal cells in the body. During cell division, cancer cells need to duplicate their genome by DNA replication. The failure of genome duplication leads to cancer cells' death. Therefore, inhibitors of DNA replication could specifically kill cancer cells. Based on this concept, many chemotherapeutic agents were developed and have been used to treat cancer patients. However, there are a limited number of agents available in the clinical setting, and some of those that do exist have low efficacy and severe side effects. Therefore, if we can find the compounds that effectively block DNA replication either by directly damaging DNA or by inhibiting other cellular mechanisms, the options for cancer treatment will be broadened. With this in mind, we developed a quantitative high-throughput ELG1-luciferase reporter gene assay. Small molecules that specifically block ELG1 function in response to DNA damage can be identified by monitoring the suppression of luciferase activity. Since ELG1 defines a pathway for repairing DNA damage, agents blocking ELG1 function can be used to sensitize cancer cells to chemotherapeutic agents whose mechanism of action involves the induction of DNA damage.
# NIH Molecular Libraries Probe Production Network [MLPCN]
# NIH Chemical Genomics Center [NCGC]
# Assay Provider: Kyungjae Myung, NHGRI, NIH
# For genotoxicity screening, 2,000 cells in 4 uL/well were dispensed into white, solid-bottom 1536-well plates using a solenoid-based dispenser. 23 nL compound or DMSO vehicle were added by a pin tool, the plates were incubated 16 hr at 37 °C and 5% CO2. 5 ul ONE-Glo (Promega) was then added to each plate and following a 30 min incubation at room temperature, luciferase activity was quantified on a ViewLux CCD-based plate reader.
# Potency means the concentration at half of the fitted maximal effect.
row,SMILES,Potency
1,COC1CC(OC2CC[C@@]3(C=O)C4CC[C@]5(C)C(C6=CC(=O)OC6)CC[C@@]5(O)C4CC[C@]3(O)C2)OC(C)C1O (stereo partly drawn),199 nM (active)
2,CC(=O)[O][Sn]([c]1ccccc1)([c]1ccccc1)[c]1ccccc1,1410 nM (active)
3,C[C@@]12CC[C@H]3[C@@H](CC[C@]4(O)C[C@H](O)CC[C@@]34C=O)[C@]1(O)CC[C@@H]2C1=CC(=O)OC1,425 nM (active)
